Holding throughout (assay): DAPPL (digital affinity profiling via proximity ligation, sequencing); 10 mM Tris-HCl pH 7.5, 50 mM NaCl, 1 mM DTT, 4% glycerol, room temperature, 30 min; GST-TFs on glutathione beads, 16-mer random dsDNA library, 0.1% formaldehyde crosslink after washing; high values mean tight binding
Common to all, as to conditions: protein: recombinant; tags: N-terminal GST; dsDNA, one strand shown

The target of one assay is T1, ERF (Homo sapiens, UniProt P50548 1-548).
T1 sequence: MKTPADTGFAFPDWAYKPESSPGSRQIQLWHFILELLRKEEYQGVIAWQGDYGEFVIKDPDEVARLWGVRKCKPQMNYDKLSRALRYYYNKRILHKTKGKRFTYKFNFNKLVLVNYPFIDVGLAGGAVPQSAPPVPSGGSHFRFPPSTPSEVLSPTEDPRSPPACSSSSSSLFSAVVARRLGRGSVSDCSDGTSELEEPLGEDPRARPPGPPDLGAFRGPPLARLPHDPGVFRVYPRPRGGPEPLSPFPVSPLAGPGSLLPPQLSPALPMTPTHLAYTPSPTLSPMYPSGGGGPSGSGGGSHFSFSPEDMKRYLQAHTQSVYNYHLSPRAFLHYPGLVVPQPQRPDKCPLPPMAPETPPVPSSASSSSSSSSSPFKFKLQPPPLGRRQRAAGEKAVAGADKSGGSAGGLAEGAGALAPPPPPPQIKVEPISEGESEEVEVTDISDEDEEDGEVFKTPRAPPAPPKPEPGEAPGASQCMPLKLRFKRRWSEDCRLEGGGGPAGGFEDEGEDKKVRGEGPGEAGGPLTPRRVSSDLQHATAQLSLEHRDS
An outline of the steps:
(§1)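 Binding signal is defined as a hexamer's read frequency for one factor over its frequency for the tag-only sample. To obtain reads, GST-fused human transcription factors were expressed in yeast, captured on glutathione beads, barcoded with DNA and pooled with that sample. Pools met 200 nmole of a 16-mer random double-stranded DNA library in Tris/NaCl/DTT/glycerol buffer for 30 min at room temperature before washing, 0.1% formaldehyde crosslinking, proximity ligation (BsaI/T4 ligase, 1 h, 37 °C), PCR and Illumina NextSeq500 sequencing.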

A further assay addresses T2, ETV3L (Homo sapiens, UniProt Q6ZN32 1-361).
T2 sequence: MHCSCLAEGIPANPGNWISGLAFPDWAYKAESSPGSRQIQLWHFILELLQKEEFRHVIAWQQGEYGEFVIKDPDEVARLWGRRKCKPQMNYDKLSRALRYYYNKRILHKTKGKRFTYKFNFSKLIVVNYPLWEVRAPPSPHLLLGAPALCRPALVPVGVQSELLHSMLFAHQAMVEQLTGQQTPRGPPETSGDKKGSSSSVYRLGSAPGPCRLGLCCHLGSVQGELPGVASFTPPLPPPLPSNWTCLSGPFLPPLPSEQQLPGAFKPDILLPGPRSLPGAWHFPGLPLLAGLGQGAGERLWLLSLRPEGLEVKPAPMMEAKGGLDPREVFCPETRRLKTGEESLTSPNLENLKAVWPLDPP
An outline of the steps: as §1

The target of a further assay is T3, ETS2 (Homo sapiens, UniProt P15036 1-469).
T3 sequence: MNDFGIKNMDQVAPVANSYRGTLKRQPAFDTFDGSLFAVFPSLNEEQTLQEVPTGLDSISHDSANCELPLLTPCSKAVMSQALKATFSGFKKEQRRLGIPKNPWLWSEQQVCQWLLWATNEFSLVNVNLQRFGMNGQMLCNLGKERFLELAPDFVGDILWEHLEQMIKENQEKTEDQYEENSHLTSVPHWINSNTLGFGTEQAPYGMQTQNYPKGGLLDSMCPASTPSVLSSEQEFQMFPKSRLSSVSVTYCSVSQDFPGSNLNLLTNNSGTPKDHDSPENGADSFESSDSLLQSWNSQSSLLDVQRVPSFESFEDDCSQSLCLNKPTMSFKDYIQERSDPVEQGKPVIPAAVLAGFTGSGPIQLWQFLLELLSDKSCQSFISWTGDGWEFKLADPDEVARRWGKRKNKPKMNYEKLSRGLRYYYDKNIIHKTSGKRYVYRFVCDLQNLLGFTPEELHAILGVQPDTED
An outline of the steps: as §1

Another assay has as its target T4, SPDEF (Homo sapiens, UniProt O95238 1-335).
T4 sequence: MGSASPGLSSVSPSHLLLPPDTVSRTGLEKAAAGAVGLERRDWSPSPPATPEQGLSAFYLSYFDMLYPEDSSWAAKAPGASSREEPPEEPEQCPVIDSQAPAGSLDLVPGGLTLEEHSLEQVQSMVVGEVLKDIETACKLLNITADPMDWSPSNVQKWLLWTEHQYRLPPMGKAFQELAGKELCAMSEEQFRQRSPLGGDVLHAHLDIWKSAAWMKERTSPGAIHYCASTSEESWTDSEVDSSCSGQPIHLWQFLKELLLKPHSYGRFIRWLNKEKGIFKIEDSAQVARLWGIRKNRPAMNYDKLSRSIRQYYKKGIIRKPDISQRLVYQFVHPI
An outline of the steps:
as §1

The next assay has as its target T5, ETV7 (Homo sapiens, UniProt Q9Y603 1-341).
T5 sequence: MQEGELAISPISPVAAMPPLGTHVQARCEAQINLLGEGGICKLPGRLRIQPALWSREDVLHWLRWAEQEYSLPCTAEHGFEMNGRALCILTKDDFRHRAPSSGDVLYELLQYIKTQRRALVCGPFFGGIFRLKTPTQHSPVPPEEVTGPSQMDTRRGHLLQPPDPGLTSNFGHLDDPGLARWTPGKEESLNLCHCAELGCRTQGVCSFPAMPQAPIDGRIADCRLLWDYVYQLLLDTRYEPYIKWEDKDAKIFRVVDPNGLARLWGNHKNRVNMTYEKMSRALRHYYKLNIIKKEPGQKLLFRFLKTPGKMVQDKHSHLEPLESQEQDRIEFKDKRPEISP
An outline of the steps:
as §1

Another assay deals with T6, ELF5 (Homo sapiens, UniProt Q9UKW6-2 1-255).
T6 sequence: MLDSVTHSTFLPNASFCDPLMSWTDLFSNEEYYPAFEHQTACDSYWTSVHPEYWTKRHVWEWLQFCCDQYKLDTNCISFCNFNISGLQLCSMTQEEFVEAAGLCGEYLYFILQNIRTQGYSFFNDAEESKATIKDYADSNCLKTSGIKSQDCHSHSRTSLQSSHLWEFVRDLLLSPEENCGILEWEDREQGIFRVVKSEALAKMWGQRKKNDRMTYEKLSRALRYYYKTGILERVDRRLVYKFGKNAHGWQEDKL
In a few lines: as §1

A further assay has as its target T7, ETV3 (Homo sapiens, UniProt P41162-2 1-143).
T7 sequence: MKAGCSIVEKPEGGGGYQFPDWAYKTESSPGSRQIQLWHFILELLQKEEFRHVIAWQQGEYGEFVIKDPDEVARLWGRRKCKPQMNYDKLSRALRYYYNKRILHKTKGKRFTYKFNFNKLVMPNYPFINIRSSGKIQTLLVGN
An outline of the steps:
as §1

A further assay concerns the target ETV6 (Homo sapiens, UniProt P41212 1-452). An outline of the steps: as §1

Sequence of ETV6 (P41212 whole entry): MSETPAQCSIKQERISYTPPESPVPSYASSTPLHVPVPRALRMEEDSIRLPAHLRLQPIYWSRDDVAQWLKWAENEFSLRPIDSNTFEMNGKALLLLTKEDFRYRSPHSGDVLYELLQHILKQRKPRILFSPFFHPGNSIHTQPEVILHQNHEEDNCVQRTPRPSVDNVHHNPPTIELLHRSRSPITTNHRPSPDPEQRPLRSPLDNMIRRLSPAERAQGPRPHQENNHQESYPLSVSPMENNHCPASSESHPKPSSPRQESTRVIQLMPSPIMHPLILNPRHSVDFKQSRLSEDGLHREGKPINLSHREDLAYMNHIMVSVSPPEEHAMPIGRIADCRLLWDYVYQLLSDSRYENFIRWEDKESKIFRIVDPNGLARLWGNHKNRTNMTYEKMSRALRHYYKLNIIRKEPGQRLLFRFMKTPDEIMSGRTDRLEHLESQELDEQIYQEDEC

AACGAC: the binding signal with ERF was 1.14 fold enrichment (6-mer frequency, TF over GST control); in the assay with ETV3L it was 1.15 fold enrichment (6-mer frequency, TF over GST control); with ETS2, 1.19 fold enrichment (6-mer frequency, TF over GST control); with SPDEF it was 1.16 fold enrichment (6-mer frequency, TF over GST control); in the assay with ETV7 it was 1.07 fold enrichment (6-mer frequency, TF over GST control); with ELF5, 1.18 fold enrichment (6-mer frequency, TF over GST control). Moreover, the binding signal was 1.11 fold enrichment (6-mer frequency, TF over GST control) with ETV3 and 1.19 fold enrichment (6-mer frequency, TF over GST control) with ETV6.
As to GCCTCA, the binding signal with ERF was 1.35 fold enrichment (6-mer frequency, TF over GST control); in the assay with ETV3L, 1.31 fold enrichment (6-mer frequency, TF over GST control); with ETS2 it was 1.13 fold enrichment (6-mer frequency, TF over GST control); with SPDEF, 1.16 fold enrichment (6-mer frequency, TF over GST control); with ETV7 it was 1.24 fold enrichment (6-mer frequency, TF over GST control); with ELF5 it was 1.15 fold enrichment (6-mer frequency, TF over GST control). Also, the binding signal in the assay with ETV3 was 1.19 fold enrichment (6-mer frequency, TF over GST control); with ETV6, 1.18 fold enrichment (6-mer frequency, TF over GST control).
With ATGTCA, the binding signal is 1.2 fold enrichment (6-mer frequency, TF over GST control) in the assay with ERF; 1.2 fold enrichment (6-mer frequency, TF over GST control) in the assay with ETV3L; 1.2 fold enrichment (6-mer frequency, TF over GST control) in the assay with ETS2; 1.1 fold enrichment (6-mer frequency, TF over GST control) in the assay with SPDEF; 1.02 fold enrichment (6-mer frequency, TF over GST control) in the assay with ETV7; 1.09 fold enrichment (6-mer frequency, TF over GST control) in the assay with ELF5. Further, the binding signal with ETV3 was 1.12 fold enrichment (6-mer frequency, TF over GST control); with ETV6, 1.11 fold enrichment (6-mer frequency, TF over GST control).
Consider TATAGA, for which the binding signal with ERF is 1.06 fold enrichment (6-mer frequency, TF over GST control); with ETV3L, 1.18 fold enrichment (6-mer frequency, TF over GST control); with ETS2, 1.04 fold enrichment (6-mer frequency, TF over GST control); with SPDEF, 1.14 fold enrichment (6-mer frequency, TF over GST control); with ETV7, 1.08 fold enrichment (6-mer frequency, TF over GST control); with ELF5, 1.09 fold enrichment (6-mer frequency, TF over GST control). The binding signal with ETV3 was 1.07 fold enrichment (6-mer frequency, TF over GST control); with ETV6 it was 1.11 fold enrichment (6-mer frequency, TF over GST control).
Turning to GAACCC, the binding signal in the assay with ERF is 1.03 fold enrichment (6-mer frequency, TF over GST control); with ETV3L, 1.19 fold enrichment (6-mer frequency, TF over GST control); with ETS2 it was 1.13 fold enrichment (6-mer frequency, TF over GST control); in the assay with SPDEF, 1.17 fold enrichment (6-mer frequency, TF over GST control); in the assay with ETV7, 1.16 fold enrichment (6-mer frequency, TF over GST control); in the assay with ELF5 it was 1.14 fold enrichment (6-mer frequency, TF over GST control). Also, the binding signal was 1.07 fold enrichment (6-mer frequency, TF over GST control) with ETV3 and 1.21 fold enrichment (6-mer frequency, TF over GST control) in the assay with ETV6.
GTCCCC: the binding signal was 1.23 fold enrichment (6-mer frequency, TF over GST control) with ERF; 1.15 fold enrichment (6-mer frequency, TF over GST control) with ETV3L; 1.15 fold enrichment (6-mer frequency, TF over GST control) with ETS2; 1.14 fold enrichment (6-mer frequency, TF over GST control) with SPDEF; 1.27 fold enrichment (6-mer frequency, TF over GST control) with ETV7; 1.13 fold enrichment (6-mer frequency, TF over GST control) with ELF5. The binding signal with ETV3 is 1.14 fold enrichment (6-mer frequency, TF over GST control); in the assay with ETV6, 1.24 fold enrichment (6-mer frequency, TF over GST control).
For the sequence CGTCCC, the binding signal in the assay with ERF was 1.35 fold enrichment (6-mer frequency, TF over GST control); in the assay with ETV3L, 1.3 fold enrichment (6-mer frequency, TF over GST control); in the assay with ETS2, 1.38 fold enrichment (6-mer frequency, TF over GST control); with SPDEF, 1.35 fold enrichment (6-mer frequency, TF over GST control); with ETV7, 1.22 fold enrichment (6-mer frequency, TF over GST control); with ELF5, 1.31 fold enrichment (6-mer frequency, TF over GST control). Also, the binding signal is 1.41 fold enrichment (6-mer frequency, TF over GST control) in the assay with ETV3 and 1.32 fold enrichment (6-mer frequency, TF over GST control) in the assay with ETV6.
